# Results as given in PubChem BioAssay (NCI).
# The panel holds about 83,000 compounds, 20% with a hit somewhere; the sample as a whole holds those more often.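 Single-dose data. Exposure time 48 hours. Values below 10 considered active.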 A number with no mark means an inactive call. Activity calls are given as the source filed them.
# Test system: NCI-H23 lung
# Assay: NCI-60 one-dose screen, 48 h (100 = growth as untreated, 0 = no growth, -100 = all killed)
# Settings: 10 µM
# Method: Growth inhibition of the NCI-H23 human Non-Small Cell Lung tumor cell line is measured as a screen for anti-cancer activity. Cells are grown in 96 well plates and exposed to the test compound for 48 hours. Compounds are tested at a single concentration, which is 10^-5 M for most compounds. The reported endpoint is percent growth (GI% or GIPRCNT), where numbers from 0 - 100% represent growth inhibition, and numbers from -100% - 0 represent cell death. For example, a value of 40 represents 60% growth inhibition. A value of 0 means no net growth occurred over the course of the experiment. A value of -40 indicates 40% of cells at the beginning of the experiment died by the end of the experiment. A value of -100 means all cells are dead at the end of the experiment.
# NCI-60 Human Tumor Cell Lines Screen was performed using the standard one-dose NCI protocol, which is described in more detail at https://dtp.cancer.gov/discovery_development/nci-60/default.htm.
# Compounds with GIPRCNT values below 10 were considered active. Activity score was based on GIPRCNT using the following formula: […]
# Score is 0 for GIPRCNT values of 100 or above, 50 for GIPRCNT values of 0, and 100 for GIPRCNT values of -100.
row,SMILES,growth
1,Cc1cc2ccccc2nc1-c1ccccc1F,109%
2,CN1CC[C@@H](c2c(O)cc(O)c3c(=O)cc(-c4ccccc4Cl)oc23)[C@@H](O)C1,-13.3% (active)
3,CCN1CCC(CCOC)(CN2c3ccccc3Sc3ccc(Cl)cc32)C1 (stereo not given),63.5%
4,COc1ccc2c(c1)/C(=C\c1c[nH]c3ccc(OC)cc13)C(=O)N2,49.4%
5,COc1cc(-c2nc(Nc3nc4ccccc4s3)[nH]c(=O)c2C#N)cc(OC)c1O,105%
6,C=C(C(=O)c1ccccc1)C(NC(C)(C)C)c1ccccc1 (stereo not given),31.9%
7,COc1ccc(Cl)cc1C(=O)Nc1nc2ccc(Cl)cc2s1,90.5%
8,O=C(Nc1ccc(Cl)c(Cl)c1)Nc1c(Oc2ccc(Cl)c(Cl)c2)ccc(Cl)c1S(=O)(=O)O,39.5%
9,CCCCC(CCCCCC(CCCC)NCc1ccc2c(c1)OCO2)NCc1ccc2c(c1)OCO2 (stereo not given),-98.5% (active)
10,FC(F)(F)c1ccc2nc(-c3nc(-c4ccccc4)n4ccccc34)[nH]c2c1,78.9%
11,CNc1ccc(CSc2ccc(C)cc2)cc1,91.2%
12,O=C(Nc1ccc(CO)cc1)c1ccccc1Nc1ccnc(C(F)(F)F)c1,96.5%
13,CSc1nc(=O)n(Cc2ccc(F)cc2)c(=O)n1Cc1ccc(C)cc1,101%
14,COc1cc2c(cc1OC)N(CCO)C1=C(C(=O)OC1)C2c1ccc(Cl)c(Cl)c1 (stereo not given),104%
15,COc1ccc(-c2nn(-c3cccc(NC(=O)c4ccc(N5CCOCC5)c(C(F)(F)F)c4)c3)cc2-c2ccncc2)cc1Cl,83.2%
16,O=C1/C(=C\c2ccc(Cl)cc2)CN(C(=O)c2ccccc2)C/C1=C\c1ccc(Cl)cc1,58.2%
17,COc1ccc(-c2cc(-c3ccc(N(C)C)cc3)c(C#N)c(N3CCCC3)n2)cc1,93.6%
18,Clc1nc(Cl)c2c(ncn2C/C=C\Cn2cnc3c(Cl)nc(Cl)nc32)n1,-15.8% (active)
19,O=C(CNC(=O)OCc1ccccc1)NCC(=O)Oc1ccc([N+](=O)[O-])cc1,102%
20,CCCCCCCCCCCCCCCCCC(=O)OCCCCCCC,94.8%

row,SMILES,growth
1,O=C(Nc1ccc(Cl)cc1)N1NC(c2ccc(Cl)cc2)C=C1c1ccccc1 (stereo not given),104%
2,CCN(CC)CCC(=O)Nc1cccc2c1C(=O)c1c(c(O)c3ccccc3c1O)C2=O,62%
3,O=C1Nc2ccc(Cl)cc2/C1=C\c1c(-c2ccc(Cl)cc2)nc2sc(C3CC3)nn12,67%
4,COc1ccc(OC)c(NC(=O)c2sc3nc4c(cc3c2N)C(=O)CCC4)c1,78.5%
5,COc1cc(C2CC(c3ccc(Nc4ccnc5cc(Cl)ccc45)cc3)=NN2c2ccc(Cl)cc2)cc(OC)c1OC (stereo not given),74.4%
6,CCCCOC(=O)Oc1ccc(C(=O)Oc2ccc(OCC)cc2)cc1,99.9%
7,Cc1ccc(NC(=O)Nc2c(Cl)cccc2Cl)cn1,109%
8,Cc1ccc(C(=O)N2C/C(=C/c3ccc(F)cc3)C(=O)/C(=C/c3ccc(F)cc3)C2)cc1,97.6%
9,COc1ccc2c(c1)C(=O)c1c-2c(=O)n(CCCN(C)C)c2cc(OC)c(OC)cc12,48.8%
10,Nc1c(C(=O)Nc2cccc(F)c2)sc2nc3c(cc12)C(=O)CCC3,41.6%
11,O=C1NC(=O)c2ncccc21,101%
12,CC(C)(C#N)Nc1ccccc1,108%
13,CN1CCC2(CC1)NC(=O)c1c(c3ccc(Cl)c(Cl)c3n1C)C2C#N (stereo not given),76.6%
14,O=C1/C(=C\c2ccc(Cl)cc2)CN(C(=S)Nc2ccccc2)C/C1=C\c1ccc(Cl)cc1,-52.8% (active)
15,COc1cc(NC(=O)CCSc2nc3ccc(Cl)cc3c(=O)n2Cc2ccccc2)cc(OC)c1OC,93.5%
16,O=C(C[n+]1ccccc1)c1ccc2ccccc2c1,88.1%
17,N#CCCN1C/C(=C/c2ccc(Br)cc2)C(=O)/C(=C/c2ccc(Br)cc2)C1,-30.8% (active)
18,O=c1[nH]c2ccc(Cl)cc2c2ccccc12,86.6%
19,Nc1ccc2c(c1)C1(CCC2)NC(=O)NC1=O (stereo not given),103%
20,Nc1c(C(=O)Nc2ccccc2)sc2nc3c(cc12)C(O)CCC3 (stereo not given),37.1%
